Data taken from PubChem BioAssay AID1508649 (National Center for Advancing Translational Sciences (NCATS), 2021).
The whole screen tested about 43,000 compounds, of which about 830 (1.9%) were called active. Inconclusive results (about 30%) are left out. Rule for the calls: active = clear falling dose curves in both reporters; inconclusive = both reporters move, but less clearly or upward; inactive = either reporter flat; the % is the NLuc reporter signal. This excerpt belongs to a sample that is enriched for actives.

experiment: Cell-based coincidence reporter assay to measure PMP22 gene transcription in S16 Pmp22-F2sN cells - Primary screen; conditions: S16 Pmp22-F2sN Schwann cells (luciferase reporters placed in the Pmp22 gene), FLuc/NLuc coincidence luminescence, 24 h; series mostly up to 57.5 µM; activity change, negative = inhibition: at the top concentration
Text: Assay Provider: Jim Inglese Ph.D. National Center for Advancing Translational Science, National Institutes of Health, Rockville, MD CMT is a heterogeneous group of neurological disorders that affect approximately 1 in 2,500 people. In particular, the most common form of CMT, CMT1A is genetically linked to the duplication of the PMP22 gene which leads to Schwann cell overexpression, thus manifesting itself as a typical case of dose-sensitive diseases. To identify small molecule compounds that can mediate the expression of PMP22 we developed a phenotypic assay screening strategy by utilizing genome editing techniques to construct Schwann cell lines containing novel reporter technology to monitor the transcriptional or translational regulation of PMP22. For high sensitivity we use a bioluminescent reporter system embedded in the 3' UTR of the PMP22 gene (S16(c9) Pmp22-F2sN) to identify compounds that inhibit gene expression. […] We can further discriminate the effect of all transcriptionally active molecules on PMP22 translation or stability with an assay that incorporates a short NLuc peptide (HiBiT) at the C-terminus of expressed PMP22 (S16(f8) PMP22-HiBiT) allowing alpha complementation and luminescence detection of membrane-associated PMP22 protein. These assays were screened against the NCATS Sytravon Library Collection. Miniaturization of these assays to 1536-well plate format for quantitative high throughput screening (qHTS) yielded rich data sets immediately from the qHTS assay (S16(c9) Pmp22-F2sN), when compared with data from a cell viability assay (Cell TiterGlo) to identify compounds that decreased the output signals through cellular toxicity to streamline the selection process of actives for subsequent characterization using the HiBiT assay (S16(f8) PMP22-HiBiT).
Cell-based coincidence reporter assay to measure PMP22 gene transcription in S16 Pmp22-F2sN cells PROTOCOL TABLE (format as described by Inglese J, Shamu CE and Guy RK. 2007) SEQUENCE No. (e.g., 1, 2, 3, etc.); […] (e.g., Cells, Incubation, Reagent, etc.); VALUE and DESCRIPTION. 1. Cells. Add 500-1,000 cells in 4 uL in growth media (DMEM High Glucose, No Phenol Red media + 10% heat-inactivated FBS + 1% Pen/Strep supplemented media) per well into Greiner 1536-well white/solid bottom high base, TC-treated plates. 2. Compounds. Library compounds and controls added at 23nL per well, transferred by Pin Tool. 3. Incubation. Incubate plates at 37C, 5% CO2, 95% RH for 24 h. 4. Reagent. Add 3.5uL Nano-Glo Dual-Luciferase Reporter Assay System reagent 1: Lysis and FLuc reagent per well of Greiner 1536-well plates. 5. Incubation. Incubate plates at room temperature for 10 min., protect from light. 6. Detector. FLuc luminescence measured using CCD-based camera (Viewlux). 7. Reagent. Add 3.5uL Nano-Glo Dual-Luciferase Reporter Assay System reagent 2: Stop&Glo reagent per well of Greiner 1536-well plates. 8. Incubation. Incubate plates at room temperature for 10 min., protect from light. 9. Detector. NLuc luminescence measured using CCD-based camera (Viewlux). NOTES (numbers refer to Sequence numbers above; values are from representative experiments) 6. Luminescence Read #1 (FLuc): Clear filter; Exposure = 10 sec, Gain = High, Speed = Slow, Binning = 2X 9. Luminescence Read #2 (NLuc): Clear filter; Exposure = 1 sec, Gain = High, Speed = Slow, Binning = 2X REFERENCES: 1. Inglese J, Shamu CE and Guy RK, Reporting data from high throughput screening of small molecule libraries, Nature Chemical Biology, 2007, 3(8): 438-441. doi.org/10.1038/nchembio0807-438 2. Yasgar A, Shinn P, Jadhav A, Auld DS, Michael S, Zheng W, Austin CP, Inglese J and Simeonov A, Compound Management for Quantitative High-Throughput Screening. J. Assoc. Lab. Auto., 2008, 13: 79-89. doi: 10.1016/j.jala.2007.12.004
% is set by controls: 0 for no effect and ±100 for the full control effect; potency is the fitted concentration of half-maximal effect.

Structure (SMILES) | activity change, negative = inhibition | Potency
Fc1cccc(-n2ncc3c2ncn2nc(-c4ccccc4Cl)nc32)c1 | 1.98% (inactive) | 
CCOc1ccc(N(CC)C(=O)c2noc3c2COc2ccc(C)cc2-3)cc1 | -28.9% (inactive) | 
CC(=O)c1ccc(N2CCN(C3C(=O)c4ccccc4N3C(C)=O)CC2)cc1 (configuration not stated) | 6.64% (inactive) | 
CCOC(=O)C1CCCN(C(=O)c2ccc3c(c2)sc2nc(-c4ccc(CC)cc4)cn23)C1 (configuration not stated) | -68.5% (inactive) | 
COc1ccc(N2CCN(Cc3nc4c(c(=O)[nH]c(=O)n4C)n3Cc3ccc(Cl)cc3)CC2)cc1 | -16.2% (inactive) | 
CCN(CCCNC(=O)c1c(C)oc2ncn(CC(C)C)c(=O)c12)Cc1ccccc1 | -18.5% (inactive) | 
CCCCOc1ccc(CN2C(=O)C(=O)c3cc(Br)cc(C)c32)cc1OC |  | 4.5 µM (active)
Cc1ccc(C)c2sc(NC(=O)c3ccc(S(=O)(=O)N4CCCC4)cc3)nc12 | -6.67% (inactive) | 
O=C(CCc1nc(CN2CCN(S(=O)(=O)c3ccc(F)cc3)CC2)no1)N1CCCCC1 | -12.7% (inactive) | 
O=c1c2cccnc2n(Cc2cccc(F)c2)c(=O)n1Cc1ccccc1Cl | 14.6% (inactive) | 
COc1cccc(CNC(=O)c2nnn(CC(=O)Nc3cc(Cl)ccc3C)c2N)c1 | -26.4% (inactive) | 
COc1cccc(NC(=O)N2CCN(C(=O)c3nsc4ccccc34)CC2)c1 | -15.2% (inactive) | 
COc1cc(C(=O)N2CCC(c3ccncc3)CC2)cc(OC)c1OC | -7.79% (inactive) | 
O=C(NCCCc1ccccc1)c1ccc2c(c1)sc1nc(-c3ccc(F)cc3)cn12 | -12.4% (inactive) | 
Cc1cc(C)cc(NC(=O)Cc2csc(C)n2)c1 | -1.79% (inactive) | 
Cc1ccc(-n2c(=O)c3cccnc3n2CC(=O)NCc2ccc(F)cc2)cc1C | -10.6% (inactive) | 
O=C(NCCc1ccccc1)c1ccc2c(c1)N(Cc1ccc(F)cc1)C(=O)c1ccccc1S2(=O)=O | -29% (inactive) | 
CCOC(=O)c1c(C)[nH]c(C)c1S(=O)(=O)N(C)CC(=O)N1CCN(c2ccccc2)CC1 | -18.3% (inactive) | 
CCSc1ncc(Cl)c(C(=O)Nc2cc(C)ccc2C)n1 | 4.67% (inactive) | 
COc1cc2c(cc1OC)C(COc1ccc(F)cc1)N(C(=O)c1ccccc1F)CC2 (configuration not stated) | 0.344% (inactive) | 
COc1ccccc1Nc1c2c(nc3ccc(NC(=O)/C=C/c4cc(OC)c(OC)c(OC)c4)cc13)CCCC2 |  | 6.04 µM (active)
COCC(C)NS(=O)(=O)c1ccc(N2CCCCS2(=O)=O)cc1 (configuration not stated) | -17.4% (inactive) | 
CCCn1c2ccccc2c2cnn(CC(=O)N3CCCC(C(=O)OCC)C3)c(=O)c21 (configuration not stated) | -19.6% (inactive) | 
CCc1ccc(NS(=O)(=O)c2ccc3[nH]cc(C(=O)NCCc4cccc(C)c4)c(=O)c3c2)cc1 | -16.7% (inactive) | 

Structure (SMILES) | activity change, negative = inhibition | Potency
Cc1ccc2nc(COc3ccc(NC(=O)COc4ccccc4F)cc3)cc(=O)n2c1 | -12.1% (inactive) | 
CCOC(=O)c1oc2ccc(S(=O)(=O)n3nc(-c4ccccc4OC)cc3N)cc2c1C |  | 14.4 µM (active)
Cc1cccc(NC(=O)Cn2cc(S(=O)(=O)Cc3ccccc3Cl)c3ccccc32)c1 | -23.6% (inactive) | 
Cc1ccc(NC(=O)CN2c3ccccc3S(=O)(=O)c3ccccc32)cc1F | 6.49% (inactive) | 
COc1cccc(CNC(=O)C(NS(=O)(=O)c2ccc3nc(C)sc3c2)C(C)C)c1 (configuration not stated) | 1.61% (inactive) | 
CCc1ccc(C2CC(=O)c3c([nH]c(C(=O)OCc4ccc(C)cc4)c3C)C2)cc1 (configuration not stated) |  | 10 µM (active)
CCc1ccc(NC(=O)c2nn(-c3ccc(C)cc3)c(=O)n(C)c2=O)cc1 | 4.83% (inactive) | 
CCOC(=O)c1scc(-c2ccccc2)c1S(=O)(=O)Nc1ccccc1F | -0.485% (inactive) | 
Cc1ccc(C)c(N2CCN(Cc3nnc(-c4ccccc4)o3)CC2)c1 | -22.9% (inactive) | 
CCOC(=O)C1CCN(c2ncnc3c2c(-c2ccccc2)cn3-c2cccc(C)c2)CC1 | 29.9% (inactive) | 
CCOC(=O)c1c(C)[nH]c(CCC(=O)NCCCN2CCN(c3cccc(Cl)c3)CC2)c1C |  | 17.9 µM (active)
Cc1ccccc1CNC(=O)Cn1c(C)c2cnn(-c3ccccc3)c(=O)c2c1C | -12.3% (inactive) | 
CCOC(=O)c1c(C)[nH]c(CCC(=O)NCCCN2CCN(c3cc(C)ccc3C)CC2)c1C |  | 12.1 µM (active)
Cc1ccc(OCCSc2nc3ccc(NC(=O)COc4ccc(C)cc4)cc3s2)cc1 |  | 8.91 µM (active)
CCn1c(=O)c2cc(C(=O)NCCc3ccc(Cl)cc3)sc2c2ccccc21 | -26.8% (inactive) | 
CCc1ccc(NC(=O)CN2CCSc3ccc(S(=O)(=O)N4CCCC4)cc32)cc1 |  | 17 µM (active)
CCn1c(C(=O)Nc2cc(Cl)ccc2C)cc2sc(Cl)cc21 | -32.4% (inactive) | 
Cc1ccccc1CNC(=O)C(=O)NCC(c1cccs1)S(=O)(=O)c1cccs1 (configuration not stated) | -27.5% (inactive) | 
Cc1ccc2sc(N(Cc3cccnc3)C(=O)C3COc4ccccc4O3)nc2c1C (configuration not stated) | -67.6% (inactive) | 
Cc1nc2ccc(S(=O)(=O)NC(C(=O)NCc3ccccc3Cl)C(C)C)cc2s1 (configuration not stated) | -9.19% (inactive) | 
CCOc1ccccc1NC(=O)Cn1nnc(C(=O)Nc2ccc(C)c(C)c2)c1N | -12.8% (inactive) | 
O=S(=O)(Nc1ccc2nc(-c3cccc(Cl)c3)oc2c1)c1ccccc1 | -19.7% (inactive) | 
Cc1ccc(-n2nc(C)c(C(=O)O)c2-n2cccc2)cc1 | -0.533% (inactive) | 
